According to PubChem BioAssay (NCATS):
Records with an inconclusive call do not appear. Values without a mark were called inactive. Active and inactive are the calls of the source. Calls follow the shape of the dose curve; as a rule, active = well fitted cell-killing curve with a large enough effect; inconclusive = small, poorly fitted or top-dose-only effect, or effect the other way; inactive = no such curve, though single readings can be large or run the other way.

Test: Quantitative High-Throughput drug screen in 47 multiple myeloma cell lines against the NCATS MIPE library collection: XG6_PLB cell viability assay (AID 1919865); also: nearly all actives have a fitted effect of over 40% in size;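 as to viability (% of control): 100% = DMSO-only wells and 0% = media-only wells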
Details: XG6 myeloma viability, CellTiter-Glo ATP luminescence, 48 h; series mostly up to 45.8 µM; viability (% of control): at the top concentration
Outline: (§1)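 Readout: median RLU from CellTiter-Glo after 5 min at room temperature. Preceding step was 48 h drug treatment of 500 cells/well at 37 °C, 5% CO2, with DMSO-only and media-only control wells.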
Potency is read from the fitted curve at half-maximal effect.

| Compound | Potency | viability (% of control) [%] |
| --- | --- | --- |
| Cc1ccnc(NS(=O)(=O)c2ccc(NC(=O)Nc3ccc(S(=O)(=O)Nc4nccc(C)n4)cc3)cc2)n1 | 4.18 µM (active) | – |
| Oc1cccc(-c2nc(N3CCOCC3)c3oc4ncccc4c3n2)c1 | 0.136 µM (active) | – |
| Cc1n[nH]c(C)c1Cc1sc2c(c1C(=O)N1C[C@H](O)CO1)c(=O)n(C)c(=O)n2CC(C)C | – | 103 |
| Clc1ccc(Nc2nnc(Cc3ccncc3)c3ccccc23)cc1 | 2.09 µM (active) | – |
| CCn1c(-c2nonc2N)nc2cnc(Oc3cccc(NC(=O)c4ccc(OCCN5CCOCC5)cc4)c3)cc21 | 20.9 µM (active) | – |
| c1ccc(-c2nn3c(c2-c2ccnc4cc(OCCN5CCOCC5)ccc24)CCC3)nc1 | – | 100 |
| CCn1c(-c2nonc2N)nc2c(C#CC(C)(C)O)ncc(OC[C@H]3CCCNC3)c21 | 18.7 µM (active) | – |
| Cc1cccc(-c2nn(C(=S)Nc3ccccc3)cc2-c2ccnc3ccccc23)n1 | – | 95.2 |
| Cc1cccc(-c2[nH]c(C(C)(C)C)nc2-c2ccc3nccnc3c2)n1 | 3.32 µM (active) | – |
| O=S(=O)(N=Cc1c(O)ccc2ccccc12)c1cccs1 | 0.0935 µM (active) | – |
| CC1(C)CNc2cc(NC(=O)c3cccnc3NCc3ccncc3)ccc21 | 0.372 µM (active) | – |
| Cc1cc(C=c2sc3nc4ccccc4n3c2=O)c(C)n1-c1ccccc1 | – | 76.2 |
| C#Cc1cccc(Nc2ncnc3cc(OCCOC)c(OCCOC)cc23)c1 | 0.0833 µM (active) | – |

Test: Quantitative High-Throughput drug screen in 47 multiple myeloma cell lines against the NCATS MIPE library collection: XG1_PLB cell viability assay (AID 1919866); also: nearly all actives have a fitted effect of over 35% in size
Details: CellTiter-Glo ATP, 48 h; series mostly up to 45.8 µM; viability: at the top concentration
Outline: as §1

| Compound | Potency | viability [%] |
| --- | --- | --- |
| Cc1cc(-c2ccc(CC(=O)Nc3ccc(-c4cccnc4)cc3)cc2)ccn1 | 18.7 µM (active) | – |
| CCc1cc(Nc2nccc(-c3c(-c4ccc(OC)c(C(=O)Nc5c(F)cccc5F)c4)nc4ccccn34)n2)c(OC)cc1N1CCC(N2CCN(S(C)(=O)=O)CC2)CC1 | 1.18 µM (active) | – |
| O=c1n(CCCN2CCN(c3cccc(Cl)c3)CC2)nc2ccccn12 | – | 107 |
| C[C@@H]1CN(Cc2ccc(F)cc2)[C@@H](C)CN1C(=O)c1cc2c(C(=O)C(=O)N(C)C)cn(C)c2cc1Cl | 18.7 µM (active) | – |
| Cc1ccccc1C(OCCN(C)C)c1ccccc1 (stereo unspecified) | – | 118 |
| CNC(=O)c1ccc(N2C(=S)N(c3ccc(C#N)c(C(F)(F)F)c3)C(=O)C2(C)C)cc1F | 13.2 µM (active) | – |
| CCOC(=O)N[C@@H]1CC[C@@H]2[C@@H](C1)C[C@H]1C(=O)O[C@H](C)[C@H]1[C@@H]2C=Cc1ccc(-c2cccc(F)c2)cn1 | 16.6 µM (active) | – |
| O=S(=O)(N=Cc1c(O)ccc2ccccc12)c1cccs1 | 20.9 µM (active) | – |
| CN(C(=O)c1ccc(F)cc1C(F)(F)F)C1CCN(c2nnc(-c3ccnn3C)c3ccccc23)CC1 | 13.2 µM (active) | – |

Test: Quantitative High-Throughput drug screen in 47 multiple myeloma cell lines against the NCATS MIPE library collection: VP6_DJ cell viability assay (AID 1919867); also: nearly all actives have a fitted effect of over 40% in size;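 as to viability (% of DMSO): 100% = DMSO-only wells and 0% = wells with media alone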
Details: ATP luminescence, 48 h; series mostly up to 45.8 µM; viability (% of DMSO): at the top concentration
Outline: as §1

| Compound | Potency | viability (% of DMSO) [%] |
| --- | --- | --- |
| Cc1ccnc(NS(=O)(=O)c2ccc(NC(=O)Nc3ccc(S(=O)(=O)Nc4nccc(C)n4)cc3)cc2)n1 | 2.64 µM (active) | – |
| Cc1cc(-c2ccc(CC(=O)Nc3ccc(-c4cccnc4)cc3)cc2)ccn1 | 11.8 µM (active) | – |
| CCc1cc(Nc2nccc(-c3c(-c4ccc(OC)c(C(=O)Nc5c(F)cccc5F)c4)nc4ccccn34)n2)c(OC)cc1N1CCC(N2CCN(S(C)(=O)=O)CC2)CC1 | 2.64 µM (active) | – |
| OC[C@H](Cc1ccccc1)Nc1nc(Oc2ccc3c(c2)CCC3)nc2c1ncn2Cc1ccc(-c2ccccc2)cc1 | – | 96.3 |
| Cc1n[nH]c(C)c1Cc1sc2c(c1C(=O)N1C[C@H](O)CO1)c(=O)n(C)c(=O)n2CC(C)C | – | 123 |
| Clc1ccc(Nc2nnc(Cc3ccncc3)c3ccccc23)cc1 | 23.5 µM (active) | – |
| COc1ccc2nc(S(=O)Cc3ncc(C)c(OC)c3C)[nH]c2c1 (stereo unspecified) | 16.6 µM (active) | – |
| CCn1c(-c2nonc2N)nc2cnc(Oc3cccc(NC(=O)c4ccc(OCCN5CCOCC5)cc4)c3)cc21 | 8.33 µM (active) | – |
| C[C@@H]1CN(Cc2ccc(F)cc2)[C@@H](C)CN1C(=O)c1cc2c(C(=O)C(=O)N(C)C)cn(C)c2cc1Cl | 14.8 µM (active) | – |
| Cc1ccccc1C(OCCN(C)C)c1ccccc1 (stereo unspecified) | – | 160 |
| c1ccc(-c2nn3c(c2-c2ccnc4cc(OCCN5CCOCC5)ccc24)CCC3)nc1 | 1.87 µM (active) | – |
| CCn1c(-c2nonc2N)nc2c(C#CC(C)(C)O)ncc(OC[C@H]3CCCNC3)c21 | 14.8 µM (active) | – |
| Cc1cccc(-c2nn(C(=S)Nc3ccccc3)cc2-c2ccnc3ccccc23)n1 | 9.35 µM (active) | – |
| Cc1cccc(-c2[nH]c(C(C)(C)C)nc2-c2ccc3nccnc3c2)n1 | 2.96 µM (active) | – |
| CC1(C)CNc2cc(NC(=O)c3cccnc3NCc3ccncc3)ccc21 | 1.66 µM (active) | – |
| Cc1cc(C=c2sc3nc4ccccc4n3c2=O)c(C)n1-c1ccccc1 | – | 108 |
| CN(C(=O)c1ccc(F)cc1C(F)(F)F)C1CCN(c2nnc(-c3ccnn3C)c3ccccc23)CC1 | 16.6 µM (active) | – |

Test: Quantitative High-Throughput drug screen in 47 multiple myeloma cell lines against the NCATS MIPE library collection: PE2_PLB cell viability assay (AID 1919869); also: nearly all actives have a fitted effect of over 35% in size;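 as to viability (% of control): 100% = DMSO-only wells and 0% = cell-free media-only wells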
Details: PE2_PLB myeloma cells viability, ATP luminescence, 48 h; series mostly up to 45.8 µM; viability (% of control): at the top concentration
Outline: as §1

| Compound | Potency | viability (% of control) [%] |
| --- | --- | --- |
| Oc1cccc(-c2nc(N3CCOCC3)c3oc4ncccc4c3n2)c1 | 0.0855 µM (active) | – |
| CCc1cc(Nc2nccc(-c3c(-c4ccc(OC)c(C(=O)Nc5c(F)cccc5F)c4)nc4ccccn34)n2)c(OC)cc1N1CCC(N2CCN(S(C)(=O)=O)CC2)CC1 | 5.26 µM (active) | – |
| O=c1n(CCCN2CCN(c3cccc(Cl)c3)CC2)nc2ccccn12 | – | 99.4 |
| Cc1n[nH]c(C)c1Cc1sc2c(c1C(=O)N1C[C@H](O)CO1)c(=O)n(C)c(=O)n2CC(C)C | 0.235 µM (active) | – |
| CCOc1cc(C(=O)Nc2ccc(Cl)c(-c3nc4ccccc4[nH]3)c2)cc(OCC)c1OCC | 8.33 µM (active) | – |
| COc1cc(Oc2ccnc3cc(OC)c(OC)cc23)ccc1NC(=O)NC(C)c1nccs1 (stereo unspecified) | 23.5 µM (active) | – |
| CCn1c(-c2nonc2N)nc2cnc(Oc3cccc(NC(=O)c4ccc(OCCN5CCOCC5)cc4)c3)cc21 | 10.5 µM (active) | – |
| C[C@@H]1CN(Cc2ccc(F)cc2)[C@@H](C)CN1C(=O)c1cc2c(C(=O)C(=O)N(C)C)cn(C)c2cc1Cl | 16.6 µM (active) | – |
| Cc1ccccc1C(OCCN(C)C)c1ccccc1 (stereo unspecified) | – | 96.3 |
| c1ccc(-c2nn3c(c2-c2ccnc4cc(OCCN5CCOCC5)ccc24)CCC3)nc1 | 10.5 µM (active) | – |
| Cn1cc(-c2ccc3nnc(C(F)(F)c4ccc5ncccc5c4)n3n2)cn1 | – | 103 |
| CCn1c(-c2nonc2N)nc2c(C#CC(C)(C)O)ncc(OC[C@H]3CCCNC3)c21 | 9.35 µM (active) | – |
| Cc1cccc(-c2nn(C(=S)Nc3ccccc3)cc2-c2ccnc3ccccc23)n1 | 7.43 µM (active) | – |
| CNC(=O)c1ccc(N2C(=S)N(c3ccc(C#N)c(C(F)(F)F)c3)C(=O)C2(C)C)cc1F | – | 96 |
| Cc1cccc(-c2[nH]c(C(C)(C)C)nc2-c2ccc3nccnc3c2)n1 | 2.09 µM (active) | – |
| Cc1cc(C=c2sc3nc4ccccc4n3c2=O)c(C)n1-c1ccccc1 | – | 95.9 |
| CN(C(=O)c1ccc(F)cc1C(F)(F)F)C1CCN(c2nnc(-c3ccnn3C)c3ccccc23)CC1 | 18.7 µM (active) | – |
